Experimental data taken from PubChem BioAssay.

What follows are molecules tested on Fibrinogen (Alexa647-labelled) (assay: Alexa647-fibrinogen binding to printed small molecules – biochemical, small-molecule microarray, 635/667 nm fluorescence, artefact control for SMM control-protein annotation, profiling panel (AID 1131;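 further: z-score merges 667 nm fluorescence with per-spot signal-to-noise over triplicate slides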)). Conditions: fibrinogen-A647 binding fluorescence, higher = more signal.

SMILES | composite z-score
C=CCNC(=O)[C@H]1[C@@H]2C(=O)O[C@@H](c3ccccc3)[C@@H](c3ccccc3)N2[C@@H](c2ccc(OCCO)cc2)[C@]12C(=O)Nc1ccc(C#CCC(C(=O)OC)C(=O)OC)cc12 | 0.858
C=CCN1Cc2ccccc2[C@@H]2OC(c3ccc(OCCCO)cc3)=N[C@]2(CCS(=O)(=O)c2ccccc2)C1=O | 0.811
C[N+](C)(C)CCCC[C@@H]1NC(=O)[C@H]2C[C@@H](C(=O)NCCCCCCNC(=O)CS)[C@@H](c3ccc(O)cc3)N2C1=O | -2.2
CC(=O)Nc1cc(Br)ccc1C(=O)NCc1ccccc1 | 0.402
O=C1C2C=CC(C(O)c3ccc4c(c3)OCO4)N(Nc3ccc([N+](=O)[O-])cc3)C2C(=O)N1c1ccccc1 (configuration not stated) | 0.293
COc1ccc(C(O)C2C=CC3C(=O)N(C)C(=O)C3N2N(c2ccccc2)c2ccccc2)c2ccccc12 (configuration not stated) | 0.384
COc1cc2c(cc1O)C=[N+](Cc1cc3c(cc1Br)OCO3)CC2 | -2.07

The molecules below were run against Follistatin (Homo sapiens) (UniProt P19883) (assay: FST protein binding to printed compounds – biochemical, small-molecule microarray, 635/667 nm fluorescence, primary screen (AID 1132)). Conditions: 635 nm fluorescence, higher = more signal.
Follistatin (Homo sapiens), sequence (P19883 whole entry, looked up): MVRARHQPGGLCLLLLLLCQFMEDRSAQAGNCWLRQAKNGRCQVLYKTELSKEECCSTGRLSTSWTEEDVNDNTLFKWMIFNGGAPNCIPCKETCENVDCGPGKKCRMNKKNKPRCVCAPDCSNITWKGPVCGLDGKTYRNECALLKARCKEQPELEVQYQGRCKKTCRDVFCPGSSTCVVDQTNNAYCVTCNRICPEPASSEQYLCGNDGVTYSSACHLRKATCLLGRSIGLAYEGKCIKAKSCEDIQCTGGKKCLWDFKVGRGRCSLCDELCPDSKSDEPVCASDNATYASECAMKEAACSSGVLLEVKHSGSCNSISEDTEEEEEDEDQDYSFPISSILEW

SMILES | composite z-score
CC(C)N1CC=CC23O[C@@H]4C=CCOC(=O)[C@@H]4[C@H]2C(=O)N(CCCCCO)[C@@H]3C1=O (some centres not stated) | -0.382
[N-]=[N+]=Nc1ccccc1C[C@@]1(C(=O)N2CCCCC2)N=C(c2ccc(OCCCO)cc2)O[C@@H]1c1ccccc1 | 0.72
OCC1C=C(/C=C/c2ccccc2)CN1Cc1ccccc1Br (configuration not stated) | 1.29
C=CC[C@@]1(C(=O)N2CCCCC2)N=C(c2ccc(OCCCO)cc2)O[C@@H]1c1ccccc1N=[N+]=[N-] | 1.09
CO[C@H]1O[C@H](CO)[C@@H](OC(=O)Nc2ccc(Oc3ccccc3)cc2)[C@H](OC(=O)Nc2ccc3c(c2)OCO3)[C@@H]1OC(=O)Nc1ccc2c(c1)OCO2 | 1.28
COCCOC(=O)N1C(=O)[C@@]2(c3ccccc31)[C@H](C(=O)N1CCc3cc(OC)c(OC)cc3C1)[C@H]1C(=O)O[C@H](c3ccccc3)[C@H](c3ccccc3)N1[C@@H]2c1ccc(O)cc1 | 1.09
CCCCC(=C=CC[C@@H](O)c1cccc(OCCO)c1)C[C@@H](O)c1ccccn1 | 1.31
CCOC(=O)C[C@H]1[C@H](OC(=O)c2cc3ccccc3oc2=O)[C@@H](NC(=O)CC(C)C)c2cc(OCCCO)ccc2N1C(=O)c1ccccc1 | 0.478
CC(C)(C)OC(=O)CC[C@@]1(C(=O)N2CCCCC2)N=C(c2ccc(OCCCO)cc2)O[C@@H]1c1ccccc1 | 1.09
Cc1ccc(S(=O)(=O)N2C[C@@H](C(=O)O)[C@H](Sc3ccccc3)C[C@H]2c2ccccc2)cc1 | 0.999
O=C1[C@H]2C=C(Br)[C@H](C[C@@H]2OCCCCCCO)[C@@]12CO2 | -0.266
COc1ccc(C(=O)Nc2cccc(CN3C(=O)[C@]4(O[C@H](CCn5cc(CCO)nn5)[C@@H]([Si](C)(C)c5ccc(OC)cc5)[C@@H]4C)c4ccccc43)c2)cc1 | 1.29
C=C[C@H](C)[C@@H](OC(=O)Nc1ccc(SC)cc1)c1ccc(O)c2ccccc12 | 1.37
COCCOC(=O)N1C(=O)[C@@]2(c3cc(C#CC4(O)CCCCCC4)ccc31)[C@H](C(=O)Nc1nc3ccccc3s1)[C@H]1C(=O)O[C@H](c3ccccc3)[C@H](c3ccccc3)N1[C@@H]2c1ccccc1OCCO | 1.01
C=CCC(OC(C)=O)[C@@H]1[C@@H](N(Cc2ccc(-c3ccccc3)cc2)C(=O)Cc2ccc(F)cc2)c2cc(OCCCO)ccc2N1C(=O)c1ccc2ccccc2c1 (some centres not stated) | 0.296
CN(C)CCCC[C@@H]1NC(=O)[C@H]2C[C@@H](C(=O)NCCCCCN)[C@@H](c3cccc(OCCO)c3)N2C1=O | 1.38
C=CC[C@]1(C(=O)NCc2ccccc2)N=C(c2ccc(OCCCO)cc2)O[C@H]1c1ccccc1CN=[N+]=[N-] | 1.31
O=C(CS)NCCCCCNC(=O)[C@@H]1C[C@@H]2C(=O)NCC(=O)N2[C@@H]1c1ccc(O)cc1 | 1.18

SMILES | composite z-score
C=CCC(OC(C)=O)[C@@H]1[C@@H](N(Cc2ccc(-c3cccc(C(F)(F)F)c3)o2)C(=O)c2cccc3ccccc23)c2cc(OCCCO)ccc2N1C(=O)Cc1ccc2ccccc2c1 (some centres not stated) | 0.37
C=CCC(OC(C)=O)[C@@H]1[C@@H](N(Cc2ccc(-c3cccc(C(F)(F)F)c3)o2)C(=O)Cc2ccc(OC)cc2)c2cc(OCCCO)ccc2N1C(=O)c1ccc2ccccc2c1 (some centres not stated) | 0.776
CC(C)CN1C(=O)[C@@]2(c3ccc([N+](=O)[O-])cc3)CC(=O)N(C3CCCCC3)[C@@H]2c2ccc(CO)cc21 | -1.29
O=C1C2C=CC(C(O)C=Cc3ccc([N+](=O)[O-])cc3)N(n3cnnc3)C2C(=O)N1Cc1ccccc1 (configuration not stated) | 1.16
O=C1O[C@H](c2ccccc2)[C@H](c2ccccc2)N2[C@H]1[C@@H](C(=O)NC[C@H](O)c1ccccc1)[C@]1(C(=O)Nc3ccc(C#CC4=CCCCC4)cc31)[C@H]2c1ccccc1OCCO | 1.1
O=C1NC(=O)C2C1C=CC(C(O)c1ccc(I)cc1)N2Nc1ccc(Cl)cc1Cl (configuration not stated) | 0.73
CC(C)CCC[C@@H](C)[C@H]1CC[C@@]2(C)C3=C(CC[C@]12C)[C@@]1(C)CC[C@H](OC(=O)c2ccc(C(F)(F)F)nc2)C(C)(C)C1CC3 (some centres not stated) | 0.599
CC(C)(C)OC(=O)CC[C@]1(C(=O)NCCN2CCOCC2)COC(c2ccc(OCCCO)cc2)=N1 | 1.32
CN1C(=O)C2C=CC(C(O)c3ccccc3)N(N3CCCCC3)C2C1=O (configuration not stated) | 0.602
CC[C@@H]1C=C(C(=O)O)[C@H](c2cccc3ccccc23)N1S(=O)(=O)c1ccc(C)cc1 | 0.414
C=CCNC(=O)[C@H]1[C@@H]2C(=O)O[C@@H](c3ccccc3)[C@@H](c3ccccc3)N2[C@@H](c2ccc(OCCO)cc2)[C@]12C(=O)Nc1ccc(C#CCC(C(=O)OC)C(=O)OC)cc12 | 0.929
C=CCN1Cc2ccccc2[C@@H]2OC(c3ccc(OCCCO)cc3)=N[C@]2(CCS(=O)(=O)c2ccccc2)C1=O | 1.4
C[N+](C)(C)CCCC[C@@H]1NC(=O)[C@H]2C[C@@H](C(=O)NCCCCCCNC(=O)CS)[C@@H](c3ccc(O)cc3)N2C1=O | 1.36
CC(=O)Nc1cc(Br)ccc1C(=O)NCc1ccccc1 | -0.0708
O=C1C2C=CC(C(O)c3ccc4c(c3)OCO4)N(Nc3ccc([N+](=O)[O-])cc3)C2C(=O)N1c1ccccc1 (configuration not stated) | 0.225
COc1ccc(C(O)C2C=CC3C(=O)N(C)C(=O)C3N2N(c2ccccc2)c2ccccc2)c2ccccc12 (configuration not stated) | 1.41
COc1cc2c(cc1O)C=[N+](Cc1cc3c(cc1Br)OCO3)CC2 | -0.174
